KB-V1 cytotox: kills drug-selected multidrug resistant KB-V1 cells; AID 1347076; KB-V1 MDR cells viability, CellTiter-Glo, 72 h; Potency, µM (series often up to 46.1 µM), actives largely listed as cytotoxic; actives 3.4% (n = 400,000); note: % is set by controls: 0 for no effect and ±100 for the full control effect; nearly all actives have a fitted effect of over 60% in size
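KB-V1 MDR subline cells in DMEM (phenol-red free, 10% FBS) exposed to compounds in qHTS concentration series for 72 h at 37 degrees C. Viability read by CellTiter-Glo luminescence; concentration-effect curves fitted after normalization and correction.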
MCF10A rereplic: induces DNA re-replication in MCF 10a normal breast cells. Potency, µM (doses to about 46.1 µM), for the others: top-dose activity, positive = re-replication, hits mostly activators. AID 624296. MCF 10A DNA re-replication, Hoechst nuclear intensity, 48 h. actives 2.9% (n = 350,000); note: % of control where 0% means no effect; nearly all actives have a fitted effect of over 50% in size
SW480 rerep: induces DNA re-replication in SW480 colon adenocarcinoma cells | SW480 DNA re-replication, Hoechst DNA content imaging, 48 h | Potency, µM (doses to about 46.1 µM), without a hit: at the highest dose re-replication activation, actives largely listed as activators | actives 1.8% (n = 340,000) | AID 624297; note: % of control where 0% means no effect; nearly all actives have a fitted effect of over 55% in size
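Image-based DNA-content assay: after two days of treatment, nuclei were labelled with the DNA dye Hoechst and imaged, and hits were compounds raising the count of nuclei showing high fluorescence intensity.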
KB-3-1 tox: KB-3-1 parental cell cytotoxicity | KB-3-1 viability, CellTiter-Glo ATP luminescence, 72 h | Potency, µM (doses to about 46.1 µM), actives largely listed as cytotoxic | actives 1.4% (n = 400,000) | AID 1347075; note: % is set by controls: 0 for no effect and ±100 for the full control effect; nearly all actives have a fitted effect of over 60% in size
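Cytotoxicity measured as CellTiter-Glo luminescence after 72 h at 37 C. Compound titrations were pinned onto drug-naive KB-3-1 parental adenocarcinoma cells grown in DMEM with 10% FBS, and normalized data fitted to concentration-response curves.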
HT1080 IDH1KD tx: kills HT-1080 cells with IDH1 knockdown; HT-1080 IDH1 knockdown viability, ATP luminescence, 48 h; Potency, µM (titrated, usually from 46.1 µM), inactives show at the top dose activity, negative = toxicity, usual class: cytotoxic; actives 2% (n = 360,000);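 note: 0% = DMSO wells and -100% = cell-free medium wells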
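Cytotoxicity counter-line: IDH1KD HT-1080, 48 h, CellTiter-Glo. Curves classed by r2, magnitude and activity.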
HT1080NT lethal: kills 2HG-producing HT-1080-NT fibrosarcoma cells | HT-1080-NT fibrosarcoma viability, CellTiter-Glo ATP luminescence, 48 h | Potency, µM (top dose mostly 46.1 µM), for the others: at the highest dose activity, negative = less viability, hits mostly cytotoxic | actives 1.6% (n = 360,000);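 note: NT is the 2HG producing partner of a matched IDH1 knockdown line; 0% = DMSO-treated cells and -100% = media-only wells without cells; nearly all actives have a fitted effect of over 55% in size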
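Toxicity toward the 2HG-producing NT line was scored as %Activity, normalised to DMSO and no-cell wells, from CellTiter-Glo luminescence after 48 hours' treatment.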
The depositor's hits bear a star; i = inactive; ? = inconclusive; nt = no result given; [ ] = another dose, or the depositor's remark. Only some compounds are listed: those with a hit (about 7.9% of all), similar ones and a draw of the others. Calls come from the whole dose curve; as a rule, active = well fitted curve in the direction sought with a large enough effect; inconclusive = small, poorly fitted or top-dose-only effect, or another doubt; inactive = no such curve, though single readings can be large; an effect the other way counts as inactive or inconclusive. Potency is the fitted concentration of half-maximal effect.

SMILES | KB-V1 cytotox | MCF10A rereplic | SW480 rerep | KB-3-1 tox | HT1080 IDH1KD tx | HT1080NT lethal
N#Cc1c(NCCN)nc(-c2ccco2)c2c1CCCC2 | ? | 11.6µM* | 18.4µM* | ? | ? | ?
COCCN(C(=O)COC(=O)c1ccccc1Oc1ccccc1)c1c(N)n(Cc2ccccc2)c(=O)[nH]c1=O | i | 0.3% | 20.6µM* | ? | -0.6% | -1.6%
CN(C)CCCNC(=O)C(=O)Nc1ccc2c(c1)N(S(=O)(=O)c1cccs1)CCC2 | i | ? | 1.8% | ? | -0.4% | -2.3%
COc1ccccc1NC(=O)C(C)OC(=O)Cc1ccsc1 (stereo not given) | i | 0.8% | -2.5% | i | 16.1% | 14.9%
COCCNC(=O)Cn1cnc2c(cnn2-c2ccc(OC)cc2)c1=O | i | -0.4% | -0.7% | i | -6.8% | -0.2%
CC(C)c1ccc(/C=N/n2c(COc3ccccc3)n[nH]c2=S)cc1 | ? | 20.6µM* | 8.4% | i | -13.2% | -29.2%
Cc1ccc(-c2csc(N(CC3CCCO3)C(=O)c3ccco3)n2)cc1 (stereo not given) | ? | 20.6µM* | ? | ? | ? | -25.2%
Cc1ccc(S(=O)(=O)N2CC3(O)CN(C(=O)OC(C)C)N(C(=O)OC(C)C)CC3(OC(=O)NCc3ccccc3F)C2)cc1 (stereo not given) | i | nt | nt | i | -23.1% | -18.7%
CC(C)NC(=O)COC(=O)c1ccccc1OCC(=O)Nc1ccc(Br)cc1 | nt | nt | nt | nt | -9.6% | -24.0%
O=C(NCC1CCCO1)c1ccccc1NS(=O)(=O)c1cc([N+](=O)[O-])ccc1Cl (stereo not given) | 16.4µM* | 6.0% | 3.5% | ? | -6.8% | -10.8%
C=CCNC(=O)C(=O)Nc1ccc2c(c1)N(S(=O)(=O)c1cccs1)CCC2 | 23.1µM* | ? | ? | ? | ? | -16.2%
Cc1cnnc2ccccc12 | i | nt | nt | i | nt | nt
O=C(NCCNc1ccc([N+](=O)[O-])cc1C(F)(F)F)c1cccc(F)c1 | 18.4µM* | 18.8% | ? | ? | -27.9% | -15.8%
O=c1c2c([nH]c3ccc(Br)cc13)CCCC2 | i | 21.8% | -7.1% | i | -3.3% | 0.8%
O=S(=O)(c1cc(Cl)c(Cl)cc1Cl)N1CCN2CCCC2C1 (stereo not given) | i | -8.6% | 0.366µM* | i | -2.6% | -13.8%
CCCCCCn1c2c(c(=N)c3c1CCC3)CCC2 | i | 14.6% | 0.7% | 2.06µM* | 1.58µM* | 1.58µM*
CCN(CC)S(=O)(=O)c1cccc(NC(=O)C(=O)c2c(-c3ccccc3)cc3ccccn23)c1 | 3.26µM* | 7.2% | 2.4% | i | -1.4% | 0.1%
Cc1ccc(S(=O)(=O)C(CNC(=O)COc2ccccc2)c2cccs2)cc1 (stereo not given) | i | nt | nt | i | nt | nt
CCC(=O)c1ccc(OCC(O)Cn2c(C)nc3ccccc32)cc1 (stereo not given) | 8.2µM* | 5.0% | 3.1% | i | 23.1µM* | -0.6%
CC1CCCCN1CCCNC(=O)Cn1ncc2c3ccccc3n(Cc3ccccc3)c2c1=O (stereo not given) | ? | nt | nt | i | nt | nt
CCc1cccc(NC(=O)c2ccc(CN3C(=O)C(C)=C(c4ccc(OC)cc4)S3(=O)=O)cc2)c1 | i | nt | nt | i | nt | nt
O=C1CCCC2=C1C1(CCCC1)N=C(Nc1nc3ccccc3s1)N2 | i | ? | -2.9% | i | 11.5% | 9.6%
COc1cccc(-c2nn(-c3ccc(C)cc3)cc2C(=O)N(C)CC(=O)Nc2cccc(F)c2)c1 | i | ? | 10.1% | ? | ? | -24.4%

Screening data deposited in PubChem by National Center for Advancing Translational Sciences (NCATS).
